Test results reported in publication PMC4552634, “A New Set of Chemical Starting Points with Plasmodium falciparum Transmission-Blocking Potential for Antimalarial Drug Discovery” (PLoS ONE, 2015).
The campaign covered roughly 13,000 compounds. About 3,200 (25%) showed an effect of 50% or more. The list shows a part of the results.

System: P. falciparum stage V gametocytes
Parameters: BacTiter-Glo ATP luminescence viability of purified stage V gametocytes in 384-well plates, per cent inhibition versus DMSO
Conditions: 48 h, 5 µM; inhibitor

SMILES | % Inhibition [%]
O=C(/C=C/c1ccc(Cl)c(Cl)c1)NCCCCN1CCC(c2c[nH]c3ccccc23)CC1 [TCMDC-139333] | -7.285
O=C(CNC(=O)c1ccc(O)cc1)Nc1cccc(-c2cccc(-c3nc4ccc(C(F)(F)F)cc4[nH]3)c2)c1 [TCMDC-136816] | 11.2
COc1cccc(NC(=O)[C@H](C(C)C)n2c(=O)[nH]c3ccccc3c2=O)c1 [TCMDC-125133] | 96.89
Cc1cc(N(CCO)CCCN2CCCCC2)nc(Nc2ccc(Cl)cc2)n1 [TCMDC-137444] | 33.27
COc1ccccc1N1CCN(C(C(=O)NCc2ccc3c(c2)OCO3)c2ccc3c(c2)OCCCO3)CC1 (stereo not drawn) [TCMDC-135675] | -10.78
CCCNCc1ccc(-c2ccc(CN(CCOC)C(=O)c3cnc(C)cn3)cc2)nc1 [TCMDC-141534] | 98.71
CCCc1cn2c3c(cc(C(=O)N[C@@H](Cc4ccccc4)[C@H](O)CNC4CCOCC4)cc13)N(CC)S(=O)(=O)CC2 [TCMDC-135774] | 46.67
COc1cc(NCCCCCNc2cc(Cl)nc3ccccc23)nc2ccccc12 [TCMDC-139303] | -22.5
Nc1cccc(CNCc2ccc(-c3cccc(-c4nc5ccc(C(F)(F)F)cc5[nH]4)c3)cc2)c1 [TCMDC-132929] | -69.76
N#Cc1ccc(N2CCN(Cc3cccc(-c4ccc(-c5nc6cc(C(F)(F)F)ccc6[nH]5)s4)c3)CC2)nc1.O=C(O)C(F)(F)F [TCMDC-133114] | -37.6
COc1ccc2nccc([C@@H](O)CN3CCC(NC(=O)C(c4cc5ccccc5o4)N4CCC(Cc5ccccc5)CC4)CC3)c2c1 (stereo partly drawn) [TCMDC-140997] | 26.99
N[C@@H](CCNCc1ccc(-c2cccnc2)cc1)Cc1ccc(F)c(F)c1 [TCMDC-132122] | 33.59
Cc1cc(N)nc2ccc(-c3ccc(CN)cc3)cc12 [TCMDC-137785] | 97.26
CN(C)CCCn1cncc1-c1ccc2ncnc(Nc3ccc(OCc4ccccc4)cc3)c2c1 [TCMDC-138088] | 1.652
FC(F)(F)c1ccc2[nH]c(-c3cccc(-c4cccc(CNCC5CCCO5)c4)c3)nc2c1.O=C(O)C(F)(F)F (stereo not drawn) [TCMDC-133102] | -56.01
Oc1c(C(Nc2ccccn2)c2ccc(Cl)cc2Cl)ccc2cccnc12 (stereo not drawn) [TCMDC-125559] | 98.53
CCCCC(N)COc1cccc2c(-c3ccncc3)c(-c3cccc(NC(=O)Nc4ccccc4)c3)nn12 (stereo not drawn) [TCMDC-135537] | 58.08
O=C(/C=C/c1ccc(Cl)c(Cl)c1)NCCCCN1CCCN(C(=O)Nc2ccc(F)c(Cl)c2)CC1 [TCMDC-135931] | -30.88
C(=N\Nc1nccc2sc(-c3cccnc3)cc12)/c1cccnc1 [TCMDC-135297] | -1.822
CN(C)CC(=O)Nc1cccc(Nc2nccc(NCC(O)c3ccccc3)n2)c1 (centres unmarked) [TCMDC-136472] | 19.31
Cc1cc(N(C)CCCN2CCCCC2)nc(Nc2ccc(Cl)cc2)n1 [TCMDC-137485] | 86.59
Cc1ccccc1N1CCN(c2ccc(C(=O)Nc3ccccc3)cc2)CC1 [TCMDC-134565] | 28.84
O=C(Nc1ccc(-c2ccc(-c3nc4ccccc4[nH]3)s2)cc1)Nc1ccc(Cl)c(Cl)c1 [TCMDC-133283] | 1.039
CCCCCCCc1c(C)[nH]c2cc(OC)ccc2c1=O [TCMDC-137173] | 75.71
Cc1cc(C2CCN(CCCCNC(=O)c3ccc(NC(=O)c4ccc(Cl)cc4)cc3)CC2)c(C)cc1OCc1nccn1C [TCMDC-138326] | 1.081
Cc1sc2ccc(Cl)cc2c1S(=O)(=O)Nc1ccc2nccc(N3CC(C)NC(C)C3)c2c1 (centres unmarked) [TCMDC-139550] | 20.27
Cc1cccc(Cn2nc(-c3ccccc3)c(N3CCCCC3)cc2=O)c1 [TCMDC-125526] | -20.8

SMILES | % Inhibition [%]
Clc1ccc2c(NCc3ccccn3)ccnc2c1 [TCMDC-125103] | 3.053
CCC[C@@H]([C@@H](CC1CCCCC1)C(=O)N[C@H](C(=O)Nc1nccs1)C(C)(C)SC)N(O)C=O [TCMDC-138113] | -0.06569
O=C(Nc1ccccc1F)NC1CCN(c2ccnc(Nc3ccc(F)cc3)n2)CC1 [TCMDC-133632] | -30.06
CC(C)c1ccc(-c2noc(SCC(=O)N3CCCCC3C)n2)cc1 (stereo not drawn) [TCMDC-124745] | -11.89
Oc1cc(Nc2ccnc3cc(-c4ccc(CN5CCCCC5)o4)ccc23)c(Cl)cc1F [TCMDC-138485] | 11.9
CN1CCN(c2cccc(Nc3nccc(NCC(O)c4ccccc4)n3)c2)CC1 (centres unmarked) [TCMDC-136468] | 11.64
CC(C)c1sc(N2CCN(C)CC2)nc1C(=O)NCCc1cccc(Cl)c1 [TCMDC-134297] | 6.593
Cc1cc(N2CCCC2)nc(Nc2ccc(NC(=O)C(C)(C)C)cc2)n1 [TCMDC-124716] | 77.07
N#Cc1ccc(N(CCOc2ccc(Cl)cc2)Cc2ccccc2C(F)(F)F)cc1C(F)(F)F [TCMDC-132794] | -24.46
CC(C)n1c(CC2CCN(CC3CCN(C(=O)/C=C/c4ccc(Cl)c(Cl)c4)CC3)CC2)nc2ccccc21 [TCMDC-140372] | 82.38
CCOc1cccc(C(=O)Nc2nonc2-c2ccc(OC)c(OC)c2)c1 [TCMDC-125179] | 47.83
COc1cc(C(=O)NC2CCN(Cc3ccccc3)CC2)ccc1-c1cc2cc(Cl)c(Cl)cc2[nH]1 [TCMDC-141286] | 1.884
Cc1cc(NN=Cc2cccc(Cl)c2)c2ccccc2n1 [TCMDC-142060] | -14.77
Nc1nc(N)c2c(Cl)c(N(Cc3ccccc3)Cc3ccccc3)ccc2n1 [TCMDC-137993] | -38.99
Cc1ccc(OCC2CCN(c3ncc(C(=O)NCCCN4CCCC4=O)cc3Cl)CC2)cc1 [TCMDC-134056] | 53.1
COc1ccc(N2CCN(C(CNC(=O)C3CCCCC3)c3ccc4c(c3)OCO4)CC2)cc1 (stereo not drawn) [TCMDC-124312] | 30.25
COc1ccc(-c2ccc(NC(=O)c3ccc(C#N)cc3)cc2)cc1CN(C)CCN(C)C [TCMDC-132520] | 27.11
O=C(Nc1ccc(N2CCNCC2)nc1)c1oc(-c2ccccc2)nc1C(F)(F)F [TCMDC-135131] | 3.26
COc1ccc(C(C(=O)NC2CCN(C[C@H](O)c3ccnc4ccc(OC)cc34)CC2)N2CCN(c3ccc(F)cc3)CC2)cc1 (some centres unmarked) [TCMDC-140993] | -29
Cc1cccc2nc(-c3cccc(-c4ccc(C(=O)NCc5nccn5C)cc4)c3)[nH]c12 [TCMDC-132356] | 7.308
CCOc1ccc2nc(C)cc(NN=Cc3ccccc3[N+](=O)[O-])c2c1 [TCMDC-142048] | 91.47
COc1cc(F)c2ncc(Cl)c([C@@H](O)CN3CCC(NCc4cc5c(cn4)OCCO5)CC3)c2c1 [TCMDC-135475] | 41.87
Cc1nc(-c2ccc(C(F)(F)F)cn2)sc1C(=O)N1CCc2cc3nccc(N4CCN5CCC[C@H]5C4)c3cc21 [TCMDC-140330] | -2.363
Cc1ccc(Nc2ccnc3ccc(C(F)(F)F)cc23)cc1O [TCMDC-138307] | -31.91
CC(C)(C)CCN1CCC(NC(=O)c2ccc(-c3cccc(C(F)(F)F)c3)s2)CC1 [TCMDC-134322] | -68.21
Cc1[nH]c2ccccc2c1C(=O)C(C)Sc1nnc(-c2ccccc2F)o1 (stereo not drawn) [TCMDC-125312] | 68.46
